{"source": "ChEMBL document CHEMBL5308504", "about": "“Tm Shift (DSF) assay results for EUbOPEN Chemogenomics Library” (2023)", "note": "Where “and” joins values, the source holds several entries; their conditions need not be identical. Equal values may be shown once.", "data": [{"molecular_target": "Casein kinase I isoform delta (Homo sapiens) (UniProt P48730)", "sequence (P48730 whole entry, looked up, canonical isoform)": "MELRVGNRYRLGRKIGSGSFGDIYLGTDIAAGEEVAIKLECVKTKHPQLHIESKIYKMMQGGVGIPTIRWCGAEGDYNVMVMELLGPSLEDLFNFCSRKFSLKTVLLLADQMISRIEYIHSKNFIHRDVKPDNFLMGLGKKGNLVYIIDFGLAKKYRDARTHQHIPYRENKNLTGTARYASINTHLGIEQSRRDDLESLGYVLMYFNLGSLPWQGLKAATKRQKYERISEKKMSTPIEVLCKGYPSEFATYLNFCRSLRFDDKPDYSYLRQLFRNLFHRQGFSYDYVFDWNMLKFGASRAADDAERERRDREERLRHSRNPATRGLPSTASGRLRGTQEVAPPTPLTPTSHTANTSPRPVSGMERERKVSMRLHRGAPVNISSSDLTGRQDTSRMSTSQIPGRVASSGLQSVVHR", "settings": "Compound concentration 20.0 uM, Protein concentration 2.0 uM, Result type QC Liability", "values": [{"compound": "O=C1Nc2ccc(I)cc2/C1=C/c1cc(Br)c(O)c(Br)c1", "ΔTm": "0.18 °C"}, {"compound": "Cc1cc2ncnn2cc1Nc1ncc2c(n1)n(C1CCOCC1)c(=O)n2C", "ΔTm": "0.63 °C"}, {"compound": "CNc1oc(-c2cccc3ccccc23)nc1C#N", "ΔTm": "-0.04 °C"}, {"compound": "COc1ccc(CSc2nnc(-c3ccc4ncsc4c3)o2)cc1C(F)(F)F", "ΔTm": "-10.2 °C"}, {"compound": "CC(C)C(=O)N1CCC(c2cn(C)c3ncc(NC(=O)c4cccc(C#N)c4)c(C(F)(F)F)c23)CC1", "ΔTm": "0.74 °C"}, {"compound": "COCCN1CCN(CCn2ccc(Nc3ncc4c(n3)-c3c(nn(C)c3-c3ccccc3)C[C@H]4C)n2)CC1", "ΔTm": "5.97 °C"}, {"compound": "N#C/C(=C\\c1ccc(O)c(O)c1)C(=O)OCCc1cccs1", "ΔTm": "2.15 °C"}, {"compound": "CC(=O)N(CCN(C)C)c1ccc(N/C(=C2\\C(=O)Nc3cc(Cl)ccc32)c2ccccc2)cn1", "ΔTm": "2.87 °C"}, {"compound": "Cc1nc(-c2ccc(C(F)(F)F)cc2)sc1C(=O)NCc1ccc(OC(C)(C)C(=O)O)cc1", "ΔTm": "0.63 °C"}, {"compound": "CC(C)N(CCCCOCC(=O)O)c1cnc(-c2ccccc2)c(-c2ccccc2)n1", "ΔTm": "0.48 °C"}, {"compound": "FC(F)c1cncc(-c2ccc3ncc4nnc(C5=CCCOCC5)n4c3c2)c1", "ΔTm": "0.33 °C"}, {"compound": "CC(C)c1cnc(NC(=O)Cc2ccccc2)s1", "ΔTm": "2.55 °C"}, {"compound": "CCCCOc1c(C(=O)c2c(F)cc(C)cc2F)c[nH]c2nncc1-2", "ΔTm": "0.13 °C"}, {"compound": "CCN1C(=O)c2cc(C)ccc2N(C)c2ncccc21", "ΔTm": "0.14 °C"}, {"compound": "CCOCCn1cc(C(=O)Nc2ccc(-n3nc(-c4cccnc4)cc3C(F)(F)F)cn2)ccc1=O", "ΔTm": "0.33 °C"}, {"compound": "CC#CCC(C)[C@H](O)/C=C/[C@@H]1[C@H]2C/C(=C/CCCC(=O)O)C[C@H]2C[C@H]1O", "note": "(some centres undefined)", "ΔTm": "0.31 °C"}, {"compound": "COc1ccc(S(=O)(=O)N2CCOCC2)cc1Nc1ccc2c(n1)N(C1CCOCC1)[C@H](C)C(=O)N2C", "ΔTm": "-0.08 °C"}, {"compound": "CC1CN(CC(=O)N2CC(C)(C)c3nc(CO)c(Cc4ccc(F)cc4)cc32)C(CN2CCOCC2C)CN1", "note": "(centres undefined)", "ΔTm": "0.32 °C"}, {"compound": "O=C(O)CCCc1cc2cc(Cl)ccc2n1S(=O)(=O)c1ccc2ncsc2c1", "ΔTm": "1.03 °C"}, {"compound": "O=S(=O)(Nc1ccc(C(O)(C(F)(F)F)C(F)(F)F)cc1)c1cccs1", "ΔTm": "0.38 °C"}, {"compound": "COC(=O)Nc1nc2c(s1)-c1c(c(-c3cccnc3)nn1-c1ccc(C3(N(C)C)CC3)cc1)CC2", "ΔTm": "-0.25 °C"}, {"compound": "COc1ccccc1S(=O)(=O)Nc1ccc2c(c1)CN(C)C(=O)N2", "ΔTm": "0.79 °C"}, {"compound": "CC(C)(C)OC(=O)CN(Cc1ccc(Cl)cc1)Cc1ccc([N+](=O)[O-])s1", "ΔTm": "0.3 °C"}, {"compound": "COc1c(OCCCN2CCOCC2)ccc2c1N=C(NC(=O)c1cnc(N)nc1)N1CCN=C21", "ΔTm": "0.2 °C"}, {"compound": "COCCc1ccc(-c2c(C)nc3c(N4CCOCC4)ccnn23)cn1", "ΔTm": "0.24 °C"}, {"compound": "COc1cc(OC)cc(-c2cc3cnc(N)nc3nc2NC(=O)NC(C)(C)C)c1", "ΔTm": "0.28 °C and -0.14 °C"}, {"compound": "COCCNC1CCC(Nc2cc(-c3csc(NCC4(C#N)CCOCC4)n3)c(Cl)cn2)CC1", "note": "(centres undefined)", "ΔTm": "2.18 °C"}, {"compound": "Cc1cc(-c2ccnc(Nc3cnn(C)c3)n2)ccc1CNC(=O)N1CC(OC(C)C)C1", "ΔTm": "0.77 °C"}, {"compound": "COCCCS(=O)(=O)c1cc(C)c(-c2ccc(F)c3c2CC[C@H]3Oc2ccc3c(c2)OC[C@H]3CC(=O)O)c(C)c1", "ΔTm": "0.06 °C"}, {"compound": "COc1cc2nc([C@@H]3CCCS(=O)(=O)C3)n(C)c2cc1NC(=O)c1cccc(C(C)(F)F)n1", "ΔTm": "0.86 °C"}, {"compound": "CN1C(=O)Cc2ccc(-c3ccc(C[C@@H](C#N)NC(=O)[C@@H]4N[C@H]5CC[C@@H]4C5)c(F)c3)cc21", "ΔTm": "0.17 °C"}, {"compound": "CCN(C(=O)c1cc(F)ccc1Oc1cncnc1N1CC2(CCN(C[C@H]3CC[C@H](NS(=O)(=O)CC)CC3)CC2)C1)C(C)C", "ΔTm": "-0.25 °C"}, {"compound": "CC(C)(C)c1cc(NC(=O)c2csc(Nc3ccccn3)n2)no1", "ΔTm": "0.84 °C"}, {"compound": "O=C(Nc1cccc(C(F)(F)F)c1)c1cccc(-n2cc(-c3ccco3)nn2)c1", "ΔTm": "-5.13 °C"}, {"compound": "CNC(=O)c1ccc2c(c1)ncn2-c1ccc(CC(=O)OC(C)(C)C)cc1", "ΔTm": "-0.01 °C"}, {"compound": "CNC(=O)c1cc(C(=O)N[C@H]2[C@@H]3COC[C@@H]32)cc2c1O[C@H](CF)[C@H]2c1ccccc1", "ΔTm": "0.02 °C"}, {"compound": "CN(C)c1ccc(-c2cc3ncccc3c(OCCCCO)n2)cc1", "ΔTm": "1.32 °C"}, {"compound": "O=C(NC[C@@H]1[C@H]2CN(C(=O)OCc3cc(C(F)(F)F)cc(C(F)(F)F)c3)C[C@@H]12)c1ccc2[nH]nnc2c1", "ΔTm": "0.69 °C"}, {"compound": "COc1cc(-c2cncc(-c3ccc(N4CCN(C(C)C)CC4)cc3)c2C)cc(F)c1C(N)=O", "ΔTm": "0.92 °C"}]}]}
